Shown are actives, neighbours in structure and some others; about 2.1% of the full set was active somewhere.
Env fusion inh: inhibitors of HIV Env-mediated cell fusion | HeLa-JRFL Env/CEM21 cell fusion, luciferase | inhibition, % at 12.3 µM | actives 1.1% (n = 360,000);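 active = mean replicate inhibition score of at least 50 and every replicate individually at or above 50; inconclusive = only one of the two criteria met; inactive = mean below 50 and not all replicates reaching 50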
MLL AF4-AF9 inh: MLL-AF4/AF9 protein interaction inhibition. P42568. AlphaScreen, biotin-AF4 peptide binding to FLAG-AF9. inhibition, % at 10 µM. actives 0.47% (n = 350,000);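 active = every replicate reaching a set inhibition limit, whatever the replicate mean, cut at about 25% in these data; inconclusive = mean inhibition reaches that limit but some replicates miss it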
Target sequence (P42568 whole entry, looked up): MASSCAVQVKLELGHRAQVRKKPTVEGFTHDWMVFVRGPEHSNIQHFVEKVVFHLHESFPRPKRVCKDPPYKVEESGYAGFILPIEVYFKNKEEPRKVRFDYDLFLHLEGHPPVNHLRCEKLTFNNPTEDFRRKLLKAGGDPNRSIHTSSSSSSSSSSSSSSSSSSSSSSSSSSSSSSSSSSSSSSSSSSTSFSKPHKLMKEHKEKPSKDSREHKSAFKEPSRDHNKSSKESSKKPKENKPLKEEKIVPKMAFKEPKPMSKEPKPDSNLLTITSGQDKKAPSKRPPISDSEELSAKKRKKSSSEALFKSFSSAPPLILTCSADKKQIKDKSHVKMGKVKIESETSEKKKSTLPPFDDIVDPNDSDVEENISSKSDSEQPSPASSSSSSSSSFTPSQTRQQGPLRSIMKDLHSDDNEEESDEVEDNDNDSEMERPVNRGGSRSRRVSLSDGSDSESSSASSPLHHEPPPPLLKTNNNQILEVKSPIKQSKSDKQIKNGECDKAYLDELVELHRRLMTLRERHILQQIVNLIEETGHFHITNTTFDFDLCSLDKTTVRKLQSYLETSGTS
NSD2 HMT inh: blocks human histone methyltransferase NSD2; actives 0.54% (n = 310,000); inhibition, % at 12.5 µM; O96028; NSD2 peptide methylation, AlphaScreen, 120 min; in the data active = inhibition above about 50%
INS-1E GSIS act: GLuc luminescence reporter in INS-1E cells, primary screen for activators of glucose-dependent secretion of insulin; INS-1E GLuc reporter insulin secretion, 2-3 h; actives 0.61% (n = 370,000); activation, % at 16.6 µM;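 active = lowest replicate activation of at least 40%, so every replicate reaches that level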
PGC1a acetyl inh: PGC1a acetylation modulation, inhibitor mode; U2OS PGC1a acetylation, AlphaScreen anti-acetyl-lysine; with virally co-expressed GCN5 acetyltransferase; inhibition, % at 15.6 µM; actives 0.17% (n = 350,000);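 active = every replicate shows inhibition of at least 40%; inconclusive = mean inhibition at least 40% but some replicate below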
Large screens that a line does not name were inactive; [ ] = remark or other dose.

Cc1cc(C(F)(F)F)n(-c2nc(C(=O)NNS(=O)(=O)c3ccccc3[N+](=O)[O-])cs2)n1	PGC1a acetyl inh 110
O=[N+]([O-])c1cccc(COc2ccccc2CN2CCCCC2)c1	INS-1E GSIS act 56.2 (no result: NSD2 HMT inh)
CC(C)C[C@@H](COCc1cccc(C(F)(F)F)c1)N1CCN(C(=O)c2ccc(C(F)(F)F)cc2)CCC1=O	Env fusion inh 62.1 (no result: NSD2 HMT inh, PGC1a acetyl inh)
CCOc1ccc(-c2cc(N)n(S(=O)(=O)c3ccc(OC)c(OC)c3)n2)cc1	MLL AF4-AF9 inh 44 (no result: NSD2 HMT inh)
Cc1ccc(S(=O)(=O)N2CCC(C(=O)N3Cc4ccccc4C3)CC2)cc1	none (no result: Env fusion inh, MLL AF4-AF9 inh, INS-1E GSIS act)
CC(=O)Nc1ccc(N(CC(O)Cn2c3ccccc3c3ccccc32)S(=O)(=O)c2ccc(C)cc2)cc1 (stereo not given)	Env fusion inh 104.6 (no result: PGC1a acetyl inh)
C=CC[C@H](CC(=O)NCCO)C(=O)N[C@@H](COC(=O)[C@H](CC=C)CC(=O)OC(C)(C)C)Cc1c[nH]c2ccccc12	none (no result: NSD2 HMT inh)
COC(=O)c1c(NC(=O)Cc2ccccc2)sc2c1CC(C)(C)NC2(C)C	none (no result: NSD2 HMT inh)
Cc1nc2ccccc2c2oc(C(=O)NCc3ccc4c(c3)OCO4)cc12	Env fusion inh 88 (no result: NSD2 HMT inh)
C[C@H](c1ccccc1)N1C[C@@H](COCc2ccccc2)Oc2cccc(N3CCCCC3)c2S1(=O)=O	Env fusion inh 58.6 (no result: NSD2 HMT inh, PGC1a acetyl inh)
COc1ccc(-n2c(N)c(C(=O)NCC3CCCO3)c3nc4ccccc4nc32)c(OC)c1 (stereo not given)	none (no result: Env fusion inh, MLL AF4-AF9 inh)
O=C(c1cc(S(=O)(=O)N2CCN(c3ccccc3)CC2)ccc1Cl)N1CCCC(C(F)(F)F)C1 (stereo not given)	none (no result: Env fusion inh, PGC1a acetyl inh)
C[C@@H]1CN([C@@H](C)CO)C(=O)c2cccc(NS(=O)(=O)c3ccc(F)cc3)c2O[C@@H]1CN(C)Cc1ccc(C(F)(F)F)cc1	Env fusion inh 58[16.7 µM] (no result: NSD2 HMT inh)
Cc1nn(-c2ccccc2)c(N2CCCC2)c1/C=N/O	INS-1E GSIS act 91 (no result: Env fusion inh)
CCOc1cc2c(cc1OC)C(NC(=O)c1ccco1)CC2=O (stereo not given)	none
COc1ccc(NS(=O)(=O)c2c(F)cc(F)c(Cl)c2F)cc1S(=O)(=O)N1CCCCC1	none (no result: MLL AF4-AF9 inh, PGC1a acetyl inh)
O=C(C1CC1)N1CCN=C1SCc1cccc(C(F)(F)F)c1	none (no result: Env fusion inh, MLL AF4-AF9 inh, INS-1E GSIS act)
COC(=O)C1=C(C)Nc2nc(SCc3ccccc3)[nH]c(=O)c2C1c1cccs1 (stereo not given)	MLL AF4-AF9 inh 49 (no result: NSD2 HMT inh)
COC(=O)c1ccc(N2NC(=O)/C(=C/c3cc(OC)c(OC)c(OC)c3)C2=O)cc1	none
CC1(C)CC2CC(C)(CN2C(=O)c2cc(-c3ccc(F)cc3)on2)C1 (stereo not given)	none
O=S1(=O)c2ccccc2OC(COCc2ccccc2)CN1C1CC1 (stereo not given)	INS-1E GSIS act 109.2 (no result: NSD2 HMT inh)
O=C(CCCN1C(=O)/C(=C/c2ccccc2Cl)SC1=S)NNC(=O)c1ccc(Cl)cc1Cl	Env fusion inh 56.6 (no result: INS-1E GSIS act)
O=[N+]([O-])c1ccc(Nc2c3ccccc3nc3ccccc23)cc1	none
CC(C)C(c1nnnn1Cc1ccco1)N1CCN(C2CCCC2)CC1 (stereo not given)	none (no result: MLL AF4-AF9 inh, INS-1E GSIS act)
CCCCn1nc2cc(C(=O)NCc3cc(C(F)(F)F)cc(C(F)(F)F)c3)ccc2c1OC	Env fusion inh 63 (no result: NSD2 HMT inh)
CCC(=O)Nc1ccc2c(c1)C(=O)N(C)C[C@H](OC)[C@@H](C)CN(C(=O)CC)[C@H](C)CO2	none (no result: MLL AF4-AF9 inh, NSD2 HMT inh)
COc1ccc2oc(C(=O)Nc3nnc(C)s3)c(C)c2c1	INS-1E GSIS act 53
C[C@H](CO)N1C[C@H](C)[C@H](CN(C)Cc2ccc(-c3ccccc3)cc2)Oc2ccc(N(C)C)cc2CC1=O	MLL AF4-AF9 inh 29 (no result: Env fusion inh, NSD2 HMT inh)
CC(=O)N(C)C[C@H]1Oc2cc(-c3ccccc3)ccc2S(=O)(=O)N([C@H](C)CO)C[C@@H]1C	none (no result: NSD2 HMT inh)
O=C(NCc1ccco1)c1ccc(Cn2c(=O)c3sccc3n(Cc3cccc(F)c3)c2=O)cc1	Env fusion inh 90 (no result: NSD2 HMT inh)
CCCNC(=O)N1CC2(CN(Cc3ccc(OC)cc3)C2)c2c(n(C)c3cc(OC)ccc23)[C@@H]1CO	MLL AF4-AF9 inh 34 (no result: Env fusion inh, NSD2 HMT inh)
c1ccc(CNCCCNCCCCNCCCNCc2ccccc2)cc1	MLL AF4-AF9 inh 25
Cc1c(C(=O)NN)sc(-c2ccccc2)c1C#N	none
CCN(C[C@H]1N[C@@](CC)(C(=O)OC)[C@H]2C(=O)N(C)C(=O)[C@@H]12)S(=O)(=O)c1ccc(OC)cc1	INS-1E GSIS act 52.1 (no result: NSD2 HMT inh)
N#C/C(=C/c1ccc(Sc2nc3ccccc3[nH]2)o1)c1cccc(F)c1	Env fusion inh 87.3 (no result: MLL AF4-AF9 inh)
COCCn1c(SCC(=O)N2CCCC2)nnc1-c1ccco1	MLL AF4-AF9 inh 28.4 (no result: NSD2 HMT inh, PGC1a acetyl inh)
COc1ccc(S(=O)(=O)N(C)C[C@@H]2Oc3ncc(C#Cc4cccc(F)c4)cc3C(=O)N([C@H](C)CO)C[C@@H]2C)cc1	none (no result: NSD2 HMT inh)
COC(=O)Nc1nnc(CCc2ccccc2)s1	none (no result: Env fusion inh, MLL AF4-AF9 inh, INS-1E GSIS act)

Source: PubChem (Broad Institute)
